The panel holds about 83,000 compounds, 20% with a hit somewhere; the sample as a whole holds those more often.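 Method: cells in 96-well plates; compound added at one concentration; 48 h incubation; percent growth measured; values under 10 scored active.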 Unmarked numbers belong to inactive results. Active and inactive are the calls of the source.
Experiments:
Test in all cases: NCI-60 one-dose screen, 48 h (100 = growth as untreated, 0 = no growth, -100 = all killed)
Conditions in all cases: 10 µM unless noted
[1] = system: NCI-H23 lung
[2] = system: NCI-H226 lung
[3] = system: NCI-H322M lung
[4] = system: HOP-62 NSCLC
[5] = system: NCI-H460 lung
[6] = system: HOP-92 NSCLC
[7] = system: A549/ATCC NSCLC
[8] = system: 786-0 renal
[9] = system: COLO 205 colon
[10] = system: DU-145 prostate
[11] = system: K-562 leukemia
[12] = system: MALME-3M melanoma
[13] = system: MDA-MB-231 breast
[14] = system: RXF 393 renal
[15] = system: SF-268 CNS
[16] = system: SF-295 CNS
[17] = system: SF-539 CNS
[18] = system: UACC-257 melanoma
[19] = system: M14 melanoma
[20] = system: NCI-H522 lung

Compound	growth [1]	growth [2]	growth [3]	growth [4]	growth [5]	growth [6]	growth [7]	growth [8]	growth [9]	growth [10]	growth [11]	growth [12]	growth [13]	growth [14]	growth [15]	growth [16]	growth [17]	growth [18]	growth [19]	growth [20] [%]
CCOC(=O)n1cc(-c2nonc2-c2cn(C)c3ncccc23)c2cc(F)ccc21	76%	57.8%	85.8%	89.8%	92.1%	58.8%	70.1%	81.3%	96%	91.1%	61.2%	84.4%	68.2%	78.3%	74.2%	76%	77.9%	91.2%	93.8%	–
O=C1/C(=C/c2ccc3c(c2)OCO3)SC(=S)N1CCc1ccc(O)cc1	94.1%	102%	–	102%	102%	72%	93.5%	75.2%	116%	52.3%	95.8%	89.5%	91.2%	111%	95.2%	99.5%	91.8%	99.7%	94.4%	48.2
Fc1ccc(CNc2cccc3[nH]c(C(F)(F)F)nc23)cc1	99.1%	93.1%	104%	80.3%	83%	-9.4% (active)	89.2%	110%	102%	93.5%	13%	103%	73.8%	99.1%	76.9%	89.9%	97%	101%	109%	–
CCCCn1c(-c2ccc(C(=O)O/N=C(\N)c3ccc4c(c3)OCO4)cc2)nc(-c2ccccc2)c1-c1ccccc1	35.3%	49.9%	66.6%	79.7%	0.397% (active)	17.4%	15.7%	41.9%	57.5%	46.4%	-5.48% (active)	55.6%	33.1%	34.7%	29.4%	61.4%	58.1%	79.9%	54.1%	–
CCCCCCCCCCCCC[N+](C)(C)Cc1ccccc1	-22.8% (active)	-8.07% (active)	82.5%	-73.1% (active)	0.965% (active)	-64.3% (active)	40.5%	-56.1% (active)	-91.8% (active)	0.808% (active)	2.97% (active)	-44.7% (active)	-55.6% (active)	-73.3% (active)	-84.5% (active)	13.5%	-73% (active)	-44.2% (active)	-66.6% (active)	–
N#CN1CC[C@H](C(=O)Nc2cc3cc(C(N)=O)ccc3cn2)C1	-8.58% (active)	-10% (active)	13.6%	-27.1% (active)	6.93% (active)	-6.94% (active)	1.68% (active)	4.19% (active)	-70.1% (active)	7.18% (active)	2.99% (active)	-21.8% (active)	-0.49% (active)	-52.3% (active)	-9.68% (active)	2.85% (active)	-35.9% (active)	-27.9% (active)	-26.5% (active)	–
C=C(C)[C@@H]1CC[C@]2(C(=O)OC)CC[C@]3(C)[C@H](CC[C@@H]4[C@@]5(C)C/C(=C/c6ccc(OC)cc6)C(=O)C(C)(C)[C@@H]5CC[C@]43C)[C@@H]12	84.8%	97.2%	106%	99.9%	101%	77.9%	89.5%	92.2%	94.4%	91.1%	3.32% (active)	99.7%	108%	66.9%	90.7%	99.9%	90.3%	104%	91%	–
OCc1ccc(N2CCc3cccc(F)c3C2)cc1Cl	84.7% [0.1 µM]	-6.37% [0.1 µM] (active)	106% [0.1 µM]	44.7% [0.1 µM]	31% [0.1 µM]	82.3% [0.1 µM]	62.9% [0.1 µM]	66.4% [0.1 µM]	24.9% [0.1 µM]	100% [0.1 µM]	38.5% [0.1 µM]	104% [0.1 µM]	107% [0.1 µM]	103% [0.1 µM]	105% [0.1 µM]	52.7% [0.1 µM]	110% [0.1 µM]	-14.3% [0.1 µM] (active)	111% [0.1 µM]	–
Nc1n[nH]c2cc(F)c([C@@H]3Nc4ccc5[nH]ncc5c4[C@H]4C5CCC(C5)[C@@H]34)cc12 (stereo not given in full)	26.4%	15%	54.7%	26.1%	-11.2% (active)	45.7%	8.81% (active)	25.4%	-26.9% (active)	-7.54% (active)	11.5%	73%	35.8%	54.2%	9.83% (active)	6.25% (active)	-31% (active)	53.1%	-1.74% (active)	–
CC(C)CC1C(=O)N2CCC[C@H]2C2(O)O[C@](NC(=O)C3C=C4c5cccc6[nH]c(Br)c(c56)C[C@H]4N(C)C3)(C(C)C)C(=O)N12 (stereo not given in full)	71.1%	59.5%	71.8%	82.7%	57.2%	66.1%	37.9%	–	47.9%	83.6%	34.5%	74.7%	46.3%	36.8%	55.8%	–	73.6%	51%	66.3%	–
O=C1/C(=C/c2ccc(Cl)cc2)SC(=S)N1CCc1ccc(O)cc1	89.7%	96.1%	99.3%	99.9%	99.3%	73.7%	87%	78.6%	110%	50.2%	96.9%	81.5%	84%	94.1%	85%	102%	80%	99.5%	104%	–
O=[N+]([O-])c1ccc2c(c1)Cc1cc(F)ccc1-2	105%	99.4%	95.6%	106%	106%	80.2%	88.5%	95.4%	107%	114%	–	109%	112%	103%	111%	96.5%	109%	87.1%	110%	–
C/C1=C\CC[C@@]2(C)O[C@H]2[C@H]2OC(=O)C(CN3CCN(CC4C(=O)O[C@H]5[C@H]4CC/C(C)=C/CC[C@@]4(C)O[C@@H]54)CC3)[C@@H]2CC1 (stereo not given in full)	98.5%	99.2%	99.3%	107%	107%	100%	93.5%	109%	98.2%	60.6%	–	101%	87.1%	94.6%	104%	103%	90.5%	83.5%	93.1%	–
Cc1cc(C)nc(SC2=C(Nc3cccc(Cl)c3C)C(=O)N(Cc3ccccc3)C2=O)n1	58.9% [30 µM]	69.2% [30 µM]	63.5% [30 µM]	73% [30 µM]	44% [30 µM]	14.4% [30 µM]	27.3% [30 µM]	61.8% [30 µM]	70.3% [30 µM]	70.7% [30 µM]	45.4% [30 µM]	58% [30 µM]	51.6% [30 µM]	43.3% [30 µM]	72% [30 µM]	-5.72% [30 µM] (active)	50.5% [30 µM]	72.3% [30 µM]	63.1% [30 µM]	–
O=C1/C(=C/N2N=C(c3ccc4ccccc4c3)CC2c2ccccc2O)SC(=S)N1c1cccnc1 (stereo not given)	43.3%	31.7%	46%	25.2%	15.3%	77%	18.8%	14%	27.3%	24.8%	10.9%	79.5%	53%	-8.6% (active)	31.9%	10.5%	-26.2% (active)	69.1%	7.17% (active)	–
CC1CCNC(C)C1 (stereo not given)	104%	95.7%	109%	104%	105%	76.3%	112%	106%	105%	110%	108%	110%	107%	108%	104%	103%	99%	110%	102%	–
